# Source: PubChem BioAssay (EPA / NIEHS)
# Inconclusive results are not listed. Activity calls are given as the source filed them. The calls were made as follows, unless noted: active = hit-call score of the fitted dose curve at least 0.9, where 1 is the maximum; inconclusive = response in the unintended direction; inactive = score below 0.9.
# How the values were obtained:
# [1] = read-out: UDP glucuronosyltransferase (UGT1A6), UGT1A6 (gene 54578); test: LTEA_HepaRG_UGT1A6: Life Technologies and Expression Analysis (LTEA) Assay for UDP glucuronosyltransferase (UGT1A6) using HepaRG (AID 2283539; active = hit-call score of the fitted dose curve at least 0.9, where 1 is the maximum; inactive = score below 0.9); conditions: mRNA level, 48 h; actives raise or lower the signal
# Outline: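 Human HepaRG cells were dosed for 48 h in serum-free induction medium with 0.5% DMSO vehicle, eight-point half-log series from 100 uM, in duplicate. UGT1A6 mRNA was measured by qRT-PCR, normalized to ACTB, GAPDH, POLR2A, and fitted bidirectionally against DMSO.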
# [2] = LTEA_HepaRG_LDH_cytotoxicity: Cytotoxicity Assessment in the Life Technologies and Expression Analysis (LTEA) Assay (AID 2283563)
# Outline: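 Differentiated human HepaRG cells, plated 48 h beforehand, were switched to serum-free induction medium and exposed for 48 h to eight half-log concentrations (top 100 uM) in 0.5% DMSO. LDH was measured in spent medium; activity was fitted relative to DMSO vehicle.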
# [3] = target: Cellular tumor antigen p53 (Homo sapiens) (UniProt P04637); test: TOX21_p53_BLA_p2_ratio: Tox21 HCT-116 p53 Agonism Beta-lactamase Assay, Ratio, Phase 2 (AID 2283592)
# Cellular tumor antigen p53 (Homo sapiens), sequence (P04637 whole entry, looked up): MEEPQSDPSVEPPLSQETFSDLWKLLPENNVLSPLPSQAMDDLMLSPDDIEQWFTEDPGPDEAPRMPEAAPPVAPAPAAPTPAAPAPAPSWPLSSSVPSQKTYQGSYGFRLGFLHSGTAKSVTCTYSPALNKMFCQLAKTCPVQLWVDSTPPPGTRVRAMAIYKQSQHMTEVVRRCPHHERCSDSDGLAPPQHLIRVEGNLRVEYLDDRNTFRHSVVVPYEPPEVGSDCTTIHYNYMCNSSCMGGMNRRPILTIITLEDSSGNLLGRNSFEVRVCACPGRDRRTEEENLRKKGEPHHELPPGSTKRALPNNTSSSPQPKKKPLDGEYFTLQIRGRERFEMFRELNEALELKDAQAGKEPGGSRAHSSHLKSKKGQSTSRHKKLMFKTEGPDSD
# Outline: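 HCT116 cells carrying a p53-responsive beta-lactamase reporter were plated, incubated 5 h at 37C, then dosed with compounds in DMSO (217-fold dilution) for 16 h. CCF4-AM substrate was added for 2 h at room temperature; the 460/530 nm emission ratio gave gain-of-signal activity relative to DMSO.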
# [4] = target: Cellular tumor antigen p53 (Homo sapiens) (UniProt P04637); test: TOX21_p53_BLA_p3_ratio: Tox21 HCT-116 p53 Agonism Beta-lactamase Assay, Ratio, Phase 3 (AID 2283596)
# Outline: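 HCT116 p53-bla cells (4000/well) given compound in DMSO (217-fold dilution) after 5 h, incubated 16 h at 37C. CCF4-AM substrate 2 h at room temperature; 460/530 nm emission ratio, gain fitted against DMSO.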
# [5] = TOX21_p53_BLA_p4_viability: Viability Assessment in the Tox21 HCT-116 p53 Agonism Beta-lactamase Assay, Phase 4 (AID 2283597);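 also: hits lower the luminescence signal meaning cytotoxicity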
# Outline: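 HCT116 p53-bla cells (4000/well) rested 5 h at 37C, then received compounds in DMSO (217-fold dilution) for 16 h at 37C, 5% CO2. CellTiter-Glo was added after the CCF4-AM read, and luminescence was read after 30 min at room temperature.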
# [6] = Tanguay_ZF_120hpf_MORT_legacy: (Legacy) Oregon State University Tanguay Lab 120 Hour Post-fertilization zebrafish Assay for Mortality (AID 2283633)
# Outline: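 Dechorionated Tropical 5D wild-type zebrafish embryos, one per well from 6 hpf, were statically exposed at 28C in the dark until 120 hpf (0.64% DMSO final). Mortality was scored as present/absent by brightfield microscopy, fitted positively versus DMSO.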
# [7] = Tanguay_ZF_120hpf_YSE_legacy: (Legacy) Oregon State University Tanguay Lab 120 Hour Post-fertilization zebrafish Assay for Yolk Sac Edema (AID 2283634);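 as to AC50: actives raise the incidence of yolk sac edema above the DMSO baseline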
# Outline: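 Tropical 5D wild-type embryos, dechorionated with pronase at 4 hpf, were exposed singly from 6 hpf to 120 hpf under static, sealed, dark conditions at 28C with 0.64% DMSO final. Yolk sac edema was scored present/absent by brightfield microscopy.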
# [8] = Tanguay_ZF_120hpf_AXIS_legacy: (Legacy) Oregon State University Tanguay Lab 120 Hour Post-fertilization zebrafish Assay for Body Axis Malformation (AID 2283635);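 as to AC50: potency for an increased fraction of larvae scored with body axis malformation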
# Outline: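 Tropical 5D wild-type zebrafish embryos, dechorionated with pronase at 4 hpf, were placed singly in wells at 6 hpf and exposed statically to test chemical (0.64% DMSO final) at 28C until 120 hpf, then scored by brightfield for body axis defects.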
# [9] = Tanguay_ZF_120hpf_EYE_legacy: (Legacy) Oregon State University Tanguay Lab 120 Hour Post-fertilization zebrafish Assay for Eye Malformation (AID 2283636);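 also: binary presence or absence of eye malformation scored by brightfield in 120 hpf larvae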
# Outline: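 Dechorionated Tropical 5D zebrafish embryos, one per well from 6 hpf, static exposure to 120 hpf at 28C, 0.64% DMSO. Eye malformation scored present/absent by brightfield; dead embryos not scored.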
# [10] = Tanguay_ZF_120hpf_SNOU_legacy: (Legacy) Oregon State University Tanguay Lab 120 Hour Post-fertilization zebrafish Assay for Snout Malformation (AID 2283637)
# Outline: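 Dechorionated tropical 5D wild-type zebrafish embryos exposed statically from 6 to 120 hpf at 28C, one per well, in 0.64% DMSO. Snout malformation scored as present/absent by brightfield at 120 hpf; dead embryos not scored.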
# [11] = Tanguay_ZF_120hpf_JAW_legacy: (Legacy) Oregon State University Tanguay Lab 120 Hour Post-fertilization zebrafish Assay for Jaw Malformation (AID 2283638);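 as to AC50: active means more embryos with jaw malformation than DMSO controls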
# Outline: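 Tropical 5D wild-type embryos, dechorionated with pronase at 4 hpf, were placed singly per well at 6 hpf and statically exposed at 28C until 120 hpf (0.64% DMSO final). Jaw malformation scored as present/absent by brightfield microscopy at 120 hpf, analyzed relative to DMSO.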
# [12] = Tanguay_ZF_120hpf_PE_legacy: (Legacy) Oregon State University Tanguay Lab 120 Hour Post-fertilization zebrafish Assay for Pericardial Edema (AID 2283640);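 as to AC50: potency for increased incidence of pericardial edema versus DMSO baseline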
# Outline: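 Tropical 5D wild-type zebrafish embryos were exposed statically to 120 hpf at 28C, sealed and foil-covered, in 0.64% DMSO final. Pericardial edema was scored present/absent by brightfield microscopy; dead embryos were not scored.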
# [13] = Tanguay_ZF_120hpf_BRAI_legacy: (Legacy) Oregon State University Tanguay Lab 120 Hour Post-fertilization zebrafish Assay for Brain Malformation (AID 2283641)
# Outline: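 Tropical 5D wild-type zebrafish embryos were exposed statically in sealed, foil-covered plates at 28C until 120 hpf, with 0.64% (vol/vol) final DMSO. Brain malformation was scored present/absent by brightfield microscopy, relative to DMSO baseline.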
# [14] = target: Cellular tumor antigen p53 (Homo sapiens) (UniProt P04637); test: TOX21_p53_BLA_p5_ratio: Tox21 HCT-116 p53 Agonism Beta-lactamase Assay, Ratio, Phase 5 (AID 2283599)
# Outline: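 HCT-116 p53-bla cells (4000/well) plated 5 h, dosed with compound (217-fold DMSO dilution) for 16 h at 37 C; CCF4-AM substrate 2 h at room temperature. Activity is the 460/530 nm emission ratio (405 nm excitation), fitted in gain-of-signal direction versus DMSO.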
# [15] = target: Cellular tumor antigen p53 (Homo sapiens) (UniProt P04637); test: TOX21_p53_BLA_p4_ratio: Tox21 HCT-116 p53 Agonism Beta-lactamase Assay, Ratio, Phase 4 (AID 2283601)
# Outline: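 HCT-116 p53 beta-lactamase reporter cells (4000/well) preincubated 5 h, then compound (217-fold dilution of DMSO stock) for 16 h at 37C. CCF4-AM substrate added 2 h at room temperature; 460/530 nm emission ratio fitted upward versus DMSO.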
# [16] = TOX21_p53_BLA_p2_viability: Viability Assessment in the Tox21 HCT-116 p53 Agonism Beta-lactamase Assay, Phase 2 (AID 2283591);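 also: compound exposure lasted 16 h at 37 °C; actives lower the ATP signal meaning cytotoxicity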
# Outline: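 HCT116 p53-bla cells, 4000/well, dosed after 5 h plating (217-fold dilution of DMSO stocks) and incubated 16 h at 37C. Viability taken as cellular ATP by CellTiter-Glo luminescence after 30 min RT; signal loss marks cytotoxicity.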
# [17] = TOX21_p53_BLA_p5_viability: Viability Assessment in the Tox21 HCT-116 p53 Agonism Beta-lactamase Assay, Phase 5 (AID 2283600)
# Outline: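 Cells were plated at 4000/well, rested 5 h at 37C, then given compounds in DMSO (217-fold dilution) for 16 h at 37C, 5% CO2. Following the CCF4-AM beta-lactamase read, CellTiter-Glo was added and luminescence was read after 30 min at room temperature.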
# [18] = Tanguay_ZF_120hpf_OTIC_legacy: (Legacy) Oregon State University Tanguay Lab 120 Hour Post-fertilization zebrafish Assay for Otic Vesicle Malformation (AID 2283639)
# Outline: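 Embryos from 5D wild-type adults exposed in plates; DMSO 0.64% v/v final. Sealed, light-protected, 28C, static to 120 hpf. Otic vesicle malformation recorded as binary endpoint; gain-of-signal fitted vs DMSO.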
smiles,measurement,setting,value
CCCC(=NOCC)C1=C(O)CC(CC(C)SCC)CC1=O (centres undefined),outcome,[1],inactive
same,outcome,[2],inactive
same,outcome,[3],inactive
same,outcome,[4],inactive
same,outcome,[5],inactive
same,outcome,[6],inactive
same,outcome,[7],inactive
same,outcome,[8],inactive
same,outcome,[9],inactive
same,outcome,[10],inactive
same,outcome,[11],inactive
same,outcome,[12],inactive
same,outcome,[13],inactive
CCOc1nc(F)cc2nc(S(=O)(=O)Nc3c(Cl)cccc3Cl)nn12,outcome,[1],inactive
same,outcome,[4],inactive
same,outcome,[5],inactive
same,outcome,[14],inactive
same,outcome,[15],inactive
same,outcome,[6],inactive
same,outcome,[8],inactive
same,outcome,[10],inactive
same,outcome,[11],inactive
same,outcome,[12],inactive
same,outcome,[13],inactive
CCNP(=S)(OC)O/C(C)=C/C(=O)OC(C)C (centres undefined),outcome,[1],inactive
same,outcome,[2],inactive
same,outcome,[4],inactive
same,outcome,[5],inactive
same,outcome,[15],inactive
same,outcome,[6],inactive
same,outcome,[7],inactive
same,outcome,[8],inactive
same,outcome,[9],inactive
same,outcome,[10],inactive
same,outcome,[11],inactive
same,outcome,[12],inactive
same,outcome,[13],inactive
CC(C)N1C(=O)c2ccccc2NS1(=O)=O,outcome,[1],inactive
same,outcome,[2],inactive
same,outcome,[16],inactive
same,outcome,[3],inactive
same,outcome,[4],inactive
same,outcome,[5],inactive
same,outcome,[14],inactive
same,outcome,[17],inactive
same,outcome,[15],inactive
same,outcome,[6],inactive
same,outcome,[8],inactive
same,outcome,[9],inactive
same,outcome,[10],inactive
same,outcome,[11],inactive
same,outcome,[18],inactive
same,outcome,[12],inactive
same,outcome,[13],inactive
CCCCC(C#N)(Cn1cncn1)c1ccc(Cl)cc1 (centres undefined),outcome,[1],inactive
same,outcome,[2],inactive
same,outcome,[16],inactive
same,outcome,[3],inactive
same,outcome,[4],inactive
same,outcome,[5],inactive
same,outcome,[14],inactive
same,outcome,[17],inactive
same,outcome,[15],inactive
same,outcome,[6],inactive
same,AC50,[7],37.7 µM (active)
same,AC50,[8],56 µM (active)
same,AC50,[9],49.4 µM (active)
same,AC50,[10],48.6 µM (active)
same,AC50,[11],48 µM (active)
same,AC50,[12],46.8 µM (active)
same,outcome,[13],inactive
Clc1nc(Cl)nc(Nc2ccccc2Cl)n1,outcome,[1],inactive
same,outcome,[2],inactive
same,outcome,[3],inactive
same,outcome,[5],inactive
same,outcome,[14],inactive
same,outcome,[17],inactive
same,outcome,[15],inactive
same,outcome,[6],inactive
same,outcome,[7],inactive
same,outcome,[8],inactive
same,outcome,[9],inactive
same,outcome,[11],inactive
same,outcome,[12],inactive
